Records with an inconclusive call do not appear. The source made the active and inactive calls. Calls follow the shape of the dose curve; as a rule, active = well fitted cell-killing curve with a large enough effect in the repeat runs; inconclusive = weak or mixed curves; inactive = no such curve, though single readings can be large or run the other way.
test: qHTS assay for identifying genotoxic compounds that show differential cytotoxicity against isogenic chicken DT40 cell lines with known DNA damage response pathways - Rad54/Ku70 mutant cell line (AID 743015); details: DT40 Rad54/Ku70 mutant viability, CellTiter-Glo, 40 h; series mostly up to 66.8 µM; activity change, negative = cytotoxicity: at the top concentration; also: nearly all actives have a fitted effect of over 60% in size
% is scaled to controls: 0 for no effect and ±100 for the full control effect; potency is read from the fitted curve at half-maximal effect.

Structure (SMILES) | Potency | activity change, negative = cytotoxicity
Nc1ccc(Oc2ccc(N)c(N)c2)cc1 | 13.7 µM (active) | –
CCOc1ccc(NS(=O)(=O)c2ccc(N)cc2)nn1 | – | 1.16% (inactive)
C=CCCC=C | – | 0.956% [at 95.1 µM] (inactive)
Nc1cccc(S(=O)(=O)O)c1 | – | 6.31% (inactive)
Cc1c(-c2ccccc2)oc2c(C(=O)OCCN3CCCCC3)cccc2c1=O | – | 11.1% [at 30.7 µM] (inactive)
CCCCC1CCC(=O)O1 (configuration not stated) | – | 9.62% (inactive)
CCCN(CCC)C(=O)C(CCC(=O)O)NC(=O)c1ccccc1 (configuration not stated) | – | 2.29% (inactive)
CCN(CC)CCOc1ccc(Cc2ccccc2)cc1 | 0.376 µM (active) | –
CCCCCCCCCCCCCCCCOP(=O)([O-])OCC[N+](C)(C)C | – | 1.8% (inactive)
O=C(O)C(=O)Cc1c[nH]c2ccccc12 | – | -2.87% (inactive)
CCCCOc1cc(C(=O)NCCN(CC)CC)c2ccccc2n1 | 10.1 µM (active) | –
CCC/C=C/CO | – | -3.47% (inactive)
CCc1nnc(NS(=O)(=O)c2ccc(N)cc2)s1 | – | 0.0543% (inactive)
N#Cc1ccc(C(c2ccc(C#N)cc2)n2cncn2)cc1 | inactive | –
O=C(O)[C@@H](O)[C@H](O)[C@H](O)[C@@H](O)C(=O)O | – | 2.22% (inactive)
O=C(O)c1cccc(Cl)c1Cl | – | 2.43% (inactive)
Cc1ccc(C=O)s1 | – | -0.0456% (inactive)
CC1(C)O[C@@H]2C[C@H]3[C@@H]4CCC5=CC(=O)CC[C@]5(C)[C@@]4(F)[C@@H](O)C[C@]3(C)[C@]2(C(=O)CCl)O1 | – | -19.7% [at 30.7 µM] (inactive)
COc1nc(C)nc(NC(=O)NS(=O)(=O)c2ccccc2OCCCl)n1 | – | 4.58% (inactive)
CN1CCN(c2c(F)cc3c(=O)c(C(=O)O)cn4c3c2SCC4)CC1 | 21.1 µM (active) | –
CCCCc1ccc2nc(NC(=O)OC)[nH]c2c1 | 0.114 µM (active) | –
CCNCCO | – | 14.3% (inactive)

From PubChem BioAssay (Tox21)
